The panel holds about 83,000 compounds, 20% with a hit somewhere; the sample as a whole holds those more often.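 How to read the values: 0–100, growth inhibition (40 = 60% inhibited); 0, no net growth; -100 to 0, cell death (-40 = 40% of starting cells died; -100 = all dead).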 A number with no mark means an inactive call. The source made the active and inactive calls. How the source made its calls: active means growth percent below 10; inactive means the rest.

Test in all cases: NCI-60 one-dose screen, 48 h (100 = growth as untreated, 0 = no growth, -100 = all killed)
Holding throughout (conditions): 10 µM unless noted

Assay [1] deals with SK-MEL-2 melanoma.
The subject of assay [2] is EKVX NSCLC.
In assay [3] the test system is SN12C renal.
In assay [4] the test system is UO-31 renal.
For assay [5], the system named is TK-10 renal.
Assay [6] deals with ACHN renal.
Assay [7] relates to CAKI-1 renal.
In assay [8] the test system is A498 renal.
For assay [9], the system named is CCRF-CEM leukemia.
Assay [10] relates to MOLT-4 leukemia.
Assay [11] relates to SR leukemia.
For assay [12], the system named is RPMI-8226 leukemia.
Assay [13] deals with OVCAR-5 ovarian.
For assay [14], the system named is OVCAR-4 ovarian.
Assay [15] has as its system SK-OV-3 ovarian.
The test system of assay [16] is IGROV1 ovarian.
The test system of assay [17] is OVCAR-3 ovarian.
Assay [18] concerns HS 578T breast.
Assay [19] relates to NCI/ADR-RES ovarian.
The test system of assay [20] is OVCAR-8 ovarian.

Take `C=C1C(=O)O[C@H]2[C@H]1CC/C(COC(=O)C(C)c1ccc(CC(C)C)cc1)=C\CC[C@@]1(C)O[C@@H]21` (stereo partly drawn): the growth was 36.7% in assay [1]; 46.2% in assay [2]; 35.2% in assay [3]; -87.6% (active) in assay [4]; 62% in assay [5]; -94.6% (active) in assay [6]. Besides, the growth was 79.1% in assay [7]; 92.7% in assay [8]; 4.97% (active) in assay [9]; -3.37% (active) in assay [10]; -1.31% (active) in [11]; -23% (active) in assay [12]. For the same molecule, the growth is 74.1% in [13]; 8.73% (active) in assay [14]; 102% in assay [15]; -69% (active) in assay [16]; 1.75% (active) in assay [17]; -4.39% (active) in assay [18]. Further, the growth in assay [19] is 14.6%.

On to `O=C(Nc1ccc(OS(=O)(=O)c2ccc(F)cc2)cc1)c1ccc(Cl)cc1`, for which the growth was 90.6% in assay [1]; 101% in assay [2]; 95.7% in assay [3]; 92.5% in assay [4]; 95.6% in assay [5]; 103% in assay [6]. The growth in assay [7] is 105%; in assay [8] it was 82.9%; in [9], 98.7%; in [10], 89.1%; in assay [11] it was 91.4%; in [12] it was 94.2%. For the same molecule, the growth in assay [13] is 102%; in assay [14] it was 106%; in assay [15] it was 105%; in assay [16], 95.7%; in assay [17], 102%; in [18] it was 104%. In addition, the growth in [19] was 93.1%.

`COc1ccc(-c2nc3sc(-c4ccccc4)cn3n2)cc1`: the growth was 59.1% in assay [1]; 62.7% in assay [2]; 62.6% in [3]; 61.7% in [4]; 106% in [5]; 67.5% in assay [6]. In addition, the growth in [7] is 60%; in assay [8], 43.7%; in assay [9], 64.2%; in [10] it was 50.7%; in [11], 41.2%; in assay [12], 78.6%. Further, the growth in assay [13] is 108%; in assay [14] it was 62.2%; in [15], 67.8%; in assay [16], 47.8%; in assay [17], 58.2%; in assay [18], 59.9%. Further, the growth in assay [19] was 34%.

Consider `COc1cccc(Oc2ccccc2NC(=O)CNC(=O)c2cccc3ccccc23)c1`, for which the growth was 30% [5 µM] in [1]; 35.3% [5 µM] in assay [2]; 31.4% [5 µM] in assay [3]; 39.8% [5 µM] in assay [4]; 58.5% [5 µM] in assay [5]; 33.7% [5 µM] in [6]. The growth is 23.8% [5 µM] in assay [7]; -16.3% [5 µM] (active) in assay [8]; 15.4% [5 µM] in assay [9]; 12.3% [5 µM] in assay [10]; 5.26% [5 µM] (active) in assay [11]; 21.8% [5 µM] in [12]. For the same molecule, the growth in assay [13] was 41.8% [5 µM]; in assay [14] it was 42.2% [5 µM]; in [16] it was 27.6% [5 µM]; in assay [17] it was -23.7% [5 µM] (active); in assay [18] it was 24.7% [5 µM]; in assay [19], 15.3% [5 µM].

Take `C(=N/Nc1ncnc2nc[nH]c12)/c1ccccn1`: the growth in assay [1] was 71.5%; in assay [2] it was 24.9%; in assay [3], 36.6%; in assay [4], 3.16% (active); in [5], 56.1%; in assay [6], 23.4%. Besides, the growth is -25.4% (active) in assay [7]; 55% in assay [8]; 23.7% in assay [9]; 22.2% in assay [10]; 25.7% in assay [11]; 28.5% in [20]. The growth is 50.8% in assay [13]; 31.9% in assay [14]; 28.9% in assay [15]; -8.74% (active) in [16]; 51% in assay [17]; 64.1% in assay [18].

Regarding `Cc1ccc(C(=O)N/N=C/c2cccc([N+](=O)[O-])c2)cn1`, the growth in assay [1] was 111%; in [2] it was 104%; in assay [3] it was 105%; in assay [4], 76.6%; in assay [5], 118%; in assay [6], 107%. Besides, the growth in assay [7] was 87.1%; in assay [8], 84.9%; in assay [9], 96.7%; in assay [10] it was 92.1%; in [11], 108%; in assay [12] it was 93%. Moreover, the growth was 108% in [13]; 102% in assay [15]; 108% in assay [16]; 118% in assay [17]; 93.1% in assay [18]; 104% in assay [19].

Regarding `Nc1ccccc1-c1cc2c(c3c1[nH]c1ccccc13)CCCCC2`, the growth was 92.5% in assay [1]; 89.9% in assay [2]; 99.7% in assay [3]; 96.7% in assay [4]; 101% in assay [5]; 107% in [6]. The growth was 114% in assay [7]; 119% in assay [8]; 93.1% in [9]; 90.8% in [10]; 94.2% in [11]; 99.3% in assay [12]. Further, the growth in assay [13] is 108%; in assay [14] it was 105%; in assay [16], 97%; in assay [17] it was 102%; in [18], 95.2%; in [19], 94.8%.

For the molecule `COc1ccc(C(Cc2ccccc2)NCCN2CCOCC2)cc1` (stereo not drawn), the growth in assay [1] was 95.9%; in assay [2], 104%; in assay [3] it was 99.6%; in assay [4] it was 84.5%; in assay [5] it was 95.4%; in assay [6] it was 106%. Further, the growth was 98.8% in assay [7]; 101% in assay [8]; 113% in [9]; 93.8% in assay [10]; 96.4% in assay [11]; 109% in assay [12]. Also, the growth in assay [13] was 94.7%; in assay [14], 98.7%; in assay [15] it was 102%; in assay [16], 91.8%; in assay [17] it was 100%; in assay [18], 107%. Moreover, the growth in [19] is 98.7%.

(Values after PubChem BioAssay (NCI).)
